HIF-2a inh = blocks HIF-2a reporter activity; 786-0 RCC cells HIF-2a reporter, luciferase luminescence, overnight; inhibition, % at 18.8 µM; hit rate 0.72% among 360,000; AID 624352;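 active means inhibition of the luminescence signal of 40% or more relative to plate controls, in a single-dose primary screen at 18.75 µM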
Peg3 prom inh = Peg3 promoter activity inhibition | HeLa PEG-Prom luciferase reporter, luminescence, overnight | inhibition, % at 20 µM | hit rate 1.7% among 360,000;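 active means inhibition of at least 50% at 20 µM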
KKLEB cytotox = reduces viability of KKLEB cystic fibrosis airway cells | hit rate 0.36% among 360,000 | KKLEB CF airway cells viability, ATPlite luminescence, overnight; hits give low values; cells stimulated with P. aeruginosa culture filtrate | activity change (cytotoxicity), % at 5 µM;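 active means corrected activity change at or below -50% at 5 µM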
TRAIL sens C8 = sensitizes caspase-8 expressing cells to TRAIL. NB7+C8 cells + TRAIL, ATPlite viability luminescence. AID 624354. hit rate 1% among 360,000. inhibition (viability loss, TRAIL sensitization), % at 10 µM;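 active means compounds causing at least 50% loss of cell viability in the single-dose screen, relative to plate controls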
CF NFkB block = inhibitors of cystic fibrosis induced NF-kB. KKLEB NF-kB-GFP reporter, PAF-induced, GFP fluorescence overnight. AID 588850. inhibition, % at 5 µM. hit rate 0.86% among 360,000;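 active means at least 50% inhibition at 5 µM, scaled per plate between neutral and stimulator controls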;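 further: PAF is a Pseudomonas aeruginosa culture filtrate used as stimulus; plate controls were PAF-stimulated DMSO wells for no effect and unstimulated DMSO wells for full effect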
PPC-1+TRAIL kill = compounds killing PPC-1 cancer cells with TRAIL present (potentiator screen, no TRAIL-free arm). PPC-1 cells + TRAIL, ATPLite viability luminescence. cell killing (% activity), % at 4 µM or 5 µM. hit rate 0.41% among 220,000;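 active means cell killing above 50% in the first pass at 4 µM, then a duplicate retest at 5 µM averaging 50% or more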;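 further: plate controls were cells with TRAIL plus DMSO for no effect and medium-only wells lacking cells for full effect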
Starred values were filed as active, the others as inactive; x = no result given; ! = not confirmed by another sample. A selection: hits, their analogues and other compounds. The true share with any hit is near 3.1%.

SMILES	HIF-2a inh	Peg3 prom inh	KKLEB cytotox	TRAIL sens C8	CF NFkB block	PPC-1+TRAIL kill
O=C(/C=C/c1ccccc1)NC(=S)NNC(=O)Cc1cccs1	-20.3	-9.5	-3.9	11.1	8.6	23.5
Cc1cc(OCC(=O)N2CCC(C(N)=O)CC2)c2c(C)cc(=O)oc2c1	6.0	-2.8	2.4	6.3	-24.5	x
CC1Cc2nc(SCC(=O)NCC3CCCO3)n(-c3ccc(F)cc3)c(=O)c2S1 (stereo not drawn)	3.8	-10.5	11.4	-9.3	-7.9	x
Cc1nc(CN(C)c2ncnc3ccc(-c4ccc5c(c4)OCO5)cc23)cs1	54.9*	32.2	-12.6	23.0	-18.8	x
O=C(O)c1cc(N2CCOCC2)nc2ccccc12	18.8	5.4	-5.2	5.7	2.2	x
CN(c1cccc(NC(=O)c2ccc(N(C)S(=O)(=O)c3ccccc3)cc2)c1)S(C)(=O)=O	22.0	38.0	4.2	22.6	-2.6	21.3
O=C(O)c1cc(-c2ccc3ccccc3n2)nc2ccccc12	-102.1	-97.7	-9.9	77.6*	3.6	x
Cc1ccc(C(=O)/C=C/C(=O)c2ccc(C)cc2)cc1	-34.5	112.5*	-67.4*	-10.7	77.9*	7.7
OC[C@@H]1CN(Cc2ccc(-c3ccccc3)cc2)C[C@H](n2cnc3c(NCc4ccncc4)ncnc32)O1	8.1	27.0	1.8	21.8	-12.9	x
COc1ccccc1/C=C/C(=O)/C=C/c1ccccc1O	-12.1	100.5*	-12.7	27.5	-6.7	22.7
CN1CCN(c2ccc(-c3cccc(NC(=O)COc4ccc(Cl)cc4)c3)nn2)CC1	-120.8	-160.6	-14.9	62.3*	-9.3	x
CCOC(=O)c1c(C)nc2c3ccccc3ccn12	-241.8	-297.4	-3.5	49.6*	-13.6	24.8
COc1ccc(S(=O)(=O)N(C)C[C@@H]2OCCCC[C@@H](C)Oc3ccc(NS(=O)(=O)c4cccs4)cc3C(=O)N([C@H](C)CO)C[C@@H]2C)cc1	3.6	-10.4	-14.4	1.5	-6.6	x
Cc1c(O)cccc1C(=O)N[C@@H](CSc1ccccc1)[C@H](O)CN1C[C@H]2CCCC[C@H]2C[C@H]1C(=O)NC(C)(C)C	-17.6	76.9*!	-13.4	-0.6	15.7	x
Oc1ccc(Cc2ccccc2)c2cccnc12	5.4	69.1*	2.6	-0.6	0.5	x
O=C(NC(=S)N1CCN(c2ccc([N+](=O)[O-])cc2)CC1)c1ccccc1F	23.5	7.2	8.0	-1.9	-4.1	53.2*
CCOC(=O)CCc1c(C)c2ccc(OCc3cc([N+](=O)[O-])ccc3OC)c(C)c2oc1=O	x	x	x	x	x	26.3
Cc1ccc(C(=O)COC(=O)c2ccc3c(c2)C(=O)N(c2cccc4ncccc24)C3=O)cc1	16.3	101.5*	-11.8	51.2*	12.3	26.9
COc1cccc(C=C2Cc3ccccc3C2=O)c1	-156.5	-122.7	-11.1	-2.0	-26.0	x
COc1ccc(Cl)cc1NC(=S)N1CCN(S(C)(=O)=O)CC1	3.2	24.9	-12.5	0.5	16.3	19.0
CCN(CC)CCCN(C(=O)c1ccco1)c1nc(-c2ccc(C)cc2)cs1	9.9	57.2*	-15.2	35.2	21.4	9.8
CC(C)(C)N1C(=O)c2ccccc2NC(=O)C1C(=O)NCCc1ccccc1 (stereo not drawn)	-5.0	x	x	-1.5	x	x
CC(C)(C)C1=CC(O)(c2ccccc2)C=C(C(C)(C)C)C1=O	20.2	78.1*	4.6	-16.3	20.1	x
O=C1CCN(Cc2ccccc2)C=C1c1ccc(Br)cc1	-120.7	-73.3	-0.4	7.6	2.2	x
Cc1cc2ncc(-c3ncc(C(F)(F)F)cc3Cl)cn2n1	-30.0	-2.7	6.4	57.7*	2.8	36.2
SMILES	HIF-2a inh	Peg3 prom inh	KKLEB cytotox	TRAIL sens C8	CF NFkB block	PPC-1+TRAIL kill
Cc1ccc2c(c1)c1ncnc(N3CCOCC3)c1n2C	-151.3	-135.0	3.0	2.2	-7.7	8.4
Cc1ccc(-c2cc3nc(-c4ccccc4)cc(N)n3n2)cc1	-244.9	-119.5	-1.0	-0.9	-22.2	13.1
CC(=O)Oc1c(I)cc(I)cc1C(=O)Nc1ccc(Cl)cc1	-120.9	20.5	-38.9	20.3	70.0*	x
Cc1ccc(S(=O)(=O)N2CC3C(=O)CC(c4ccccc4)N(S(=O)(=O)c4ccc(C)cc4)C3CC2c2cccc(Cl)c2)cc1 (stereo not drawn)	6.5	x	x	-9.7	x	x
CCOc1ccc(-n2nnnc2-c2nc3ccccc3s2)cc1	-65.1	-73.6	-70.4*	63.2*	70.1*	19.4
COc1ccc(N2C(=O)C(Cl)=C(Oc3cccc(OC)c3)C2=O)cc1	93.2*	106.6*	3.7	-5.7	11.5	38.3
FC(F)(F)c1cc(CCN2CCNC[C@@H]2Cc2ccccc2)cc(C(F)(F)F)c1	-2.0	102.0*	-10.6	30.4	24.7	x
O=C(CSc1ncccc1-c1nc2ccccc2[nH]1)NCc1ccco1	-23.3	-3.4	-1.6	3.0	0.7	2.2
Cc1cccc(N2CCN(C(=O)c3ccc4nc(-c5ccco5)c(-c5ccco5)nc4c3)CC2C)c1 (stereo not drawn)	15.3	62.9*	14.9	-1.1	6.0	-5.1
COc1ccc(Cn2cc(Cn3c4ccccc4c(=O)n3C(C)C)nn2)cc1	7.7	6.4	1.9	-9.8	-6.6	x
C#CCOCCOCCOCCNc1nc(N2CCN(C(=O)CCCCCCCCCCNC(=O)Cn3cc(C[C@@H](C)O)nn3)CC2)nc(N2CCN(C(=O)CCCCCCCCCCNC(=O)Cn3cc(C[C@@H](C)O)nn3)CC2)n1	-14.5	16.4	7.9	9.4	8.1	x
O=[N+]([O-])c1ccccc1Oc1ccc(S(=O)(=O)N2CCOCC2)cc1	-16.8	5.4	2.9	-2.1	-2.0	x
Clc1ccc2c(NNc3ccccc3Cl)ccnc2c1	-10.8	-17.6	-3.3	-2.4	3.9	-16.3
O=C(COC(=O)c1ccc2c(c1)C(=O)N(c1cccc3ncccc13)C2=O)c1ccc(Cl)cc1	-0.3	12.8	4.5	8.4	-6.9	11.5
Cc1occc(=O)c1O	-1.4	-4.6	-88.4*	-1.8	-16.9	2.2
CC(C)(C)NC(=O)C(c1cccc2ccccc12)n1c(=O)c(-c2cc3ccccc3[nH]2)nc2ccccc21 (stereo not drawn)	1.2	x	x	1.9	x	x
CC1CN(c2ccc([N+](=O)[O-])c(NCCOc3ccccc3)c2)CC(C)N1 (stereo not drawn)	-5.7	29.4	-1.3	3.7	11.3	x
COc1cccc(N/C=C/C(=O)c2ccc(Cl)cc2)c1	-178.6	-272.9	-16.2	53.4*	-33.7	52.8*
C[n+]1c(-c2ccccc2)cc2c(=Cc3ccc([N+](=O)[O-])cc3)c3ccccc3n21	-20.8	31.1	-11.4	23.1	36.7	x
Cc1cccc(NC(=O)c2ccccc2NC(=O)c2ccccc2)n1	-22.3	-2.5	-3.1	3.1	-6.2	x
c1ccc2oc(-c3csc(N4CCOCC4)n3)cc2c1	-188.2	-228.0	-17.0	53.3*	-30.8	-2.4
CCCSc1cc(NCCOC(=O)CCC)c([N+](=O)[O-])c2nonc12	13.7	56.1*	-1.9	-4.9	-5.9	11.1

Screening results: PubChem, Sanford-Burnham Center for Chemical Genomics
